Reference: PubChem BioAssay (NCATS)
Inconclusive results are not listed. Activity calls are given as the source filed them. The call rests on the fitted dose curve.

These compounds were tested against Nucleoprotein (Lymphocytic choriomeningitis virus (strain Armstrong)) (UniProt P09992) (assay: qHTS for Inhibitors of the Functional Ribonucleoprotein Complex (vRNP) of Lymphocytic Choriomeningitis Arenaviruses (LCMV): LCMV Primary Screen - GLuc reporter signal (AID 1347086; further: nearly all actives have a fitted effect of over 70% in size)). Conditions: LCMV minigenome vRNP cell assay, Gaussia luciferase reporter; series mostly up to 57.5 µM; activity change, negative = inhibition: at the top concentration.
Nucleoprotein (Lymphocytic choriomeningitis virus (strain Armstrong)), sequence (P09992 whole entry, looked up): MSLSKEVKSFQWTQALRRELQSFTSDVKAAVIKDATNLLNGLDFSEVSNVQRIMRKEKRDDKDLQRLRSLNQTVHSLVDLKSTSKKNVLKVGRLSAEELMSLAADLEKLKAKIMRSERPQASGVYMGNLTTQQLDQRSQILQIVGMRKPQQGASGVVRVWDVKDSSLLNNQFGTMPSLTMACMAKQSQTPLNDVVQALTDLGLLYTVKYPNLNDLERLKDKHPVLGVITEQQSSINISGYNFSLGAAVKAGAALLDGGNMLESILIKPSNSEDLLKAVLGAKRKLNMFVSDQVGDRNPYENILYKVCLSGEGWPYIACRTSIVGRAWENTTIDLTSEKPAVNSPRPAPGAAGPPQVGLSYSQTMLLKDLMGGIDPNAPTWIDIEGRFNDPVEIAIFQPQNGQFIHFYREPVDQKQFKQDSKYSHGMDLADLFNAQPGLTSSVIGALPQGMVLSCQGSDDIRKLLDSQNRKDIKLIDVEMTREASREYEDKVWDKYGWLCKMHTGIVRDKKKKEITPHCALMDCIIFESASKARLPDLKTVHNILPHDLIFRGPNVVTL
On the % scale 0 is the no-effect control and ±100 the full control effect.

SMILES	activity change, negative = inhibition	Potency
O=C(O)c1cc([N+](=O)[O-])ccc1NCCCc1ccccc1	42.1% (inactive)	–
CC(N)=O	–	inactive
NC(N)=NC(N)=Nc1cccc(Cl)c1	24.7% (inactive)	–
Cc1cccc(C(=O)NCN2CCN(c3ccccc3C#N)CC2)c1	-0.0653% (inactive)	–
O=C(O)[C@@H]1C[C@@H](C(=O)O)N1	-3.19% (inactive)	–
O=C(O)c1ccccc1Nc1cccc(OCc2ccc3ccccc3n2)c1	-21% (inactive)	–
COc1cc2c(CCNC(C)=O)c[nH]c2cc1O	–	inactive
O=[N+]([O-])c1cccc2cn[nH]c12	20.9% (inactive)	–
CC(C)(C=O)Cc1cc(C(C)(C)C)c(O)c(C(C)(C)C)c1	-1.02% (inactive)	–
Cc1nc(N=Nc2ccc(S(=O)(=O)O)cc2S(=O)(=O)O)c(COP(=O)(O)O)c(C=O)c1O	8.34% (inactive)	–
O=C1CCC(c2ccc(-n3ccnc3)cc2)=NN1	11.6% (inactive)	–
COc1ccc(C(=O)NCc2cccnc2)cc1C(=O)NCc1cccnc1	20.3% (inactive)	–
COc1cc(CC(=O)O)ccc1O	23.3% (inactive)	–
CCCn1c(=O)c2[nH]c(C3CCCC3)nc2n(CCC)c1=O	5.82% (inactive)	–
O=[N+]([O-])c1cccc2c(Br)[nH]nc12	-36.5% (inactive)	–
Cc1ccc2c(c1)C(N1CCN(C)CC1)=Nc1cccnc1N2	5.12% (inactive)	–
O=c1[nH]c(=O)c2nc3ccccc3nc2[nH]1	16.1% (inactive)	–
CCCn1c(=O)c2[nH]c(-c3ccc(S(=O)(=O)O)cc3)nc2n(CCC)c1=O	28.1% (inactive)	–
COc1ccccc1N1CCN(CCN2C(=O)CC3(CCCC3)CC2=O)CC1	18.9% (inactive)	–
CN[C@H](CC(=O)O)C(=O)O	–	inactive

SMILES	activity change, negative = inhibition	Potency
CN(C)C(N)=NCCC[C@H](N)C(=O)O	–	inactive
c1ccc2c(c1)CC(N1CCN(c3cccc4c3OCCO4)CC1)C2	-11.9% (inactive)	–
CCCn1c(=O)c2c(ncn2C)n(CCC)c1=O	4.54% (inactive)	–
CCN(CC)CCOC(=O)c1cc(Cl)c(N)cc1OC	28.6% (inactive)	–
O=c1[nH]c2ccccc2c2ccccc12	3.49% (inactive)	–
COc1ccccc1N1CCN(CCCCN2C(=O)c3ccccc3C2=O)CC1	29.3% (inactive)	–
N=C(N)SCCc1cnc[nH]1	-0.869% (inactive)	–
CCn1c(=O)[nH]c2cc(Cl)c(Cl)cc21	2.83% (inactive)	–
O=C(Nc1cccc(C(=O)Nc2ccc(S(=O)(=O)O)c3cc(S(=O)(=O)O)cc(S(=O)(=O)O)c23)c1)Nc1cccc(C(=O)Nc2ccc(S(=O)(=O)O)c3cc(S(=O)(=O)O)cc(S(=O)(=O)O)c23)c1	-10.9% (inactive)	–
COc1ccc(-c2ccc(N)[n+](CCCC(=O)O)n2)cc1	22.7% (inactive)	–
O=C(OCCN1CCOCC1)C1(c2ccccc2)CCCCC1	-2.57% (inactive)	–
C[C@@H](NC(=O)/C(C#N)=C/c1ccc(O)c(O)c1)c1ccccc1	-3.44% (inactive)	–
NS(=O)(=O)c1cccc2c1c([N+](=O)[O-])cc1nc(O)c(O)nc12	24.2% (inactive)	–
Cc1ccc([N+](=O)[O-])cc1S(=O)(=O)N(C)C	31.6% (inactive)	–
C#CCn1c(=O)c2c(ncn2C)n(C)c1=O	9.84% (inactive)	–
O=C(O)c1ccccc1Nc1ccccc1	2.39% (inactive)	–
O=c1onc2cnc3ccccc3n12	30.4% (inactive)	–
COc1ccc2c(c1)c(CC(=O)O)c(C)n2Cc1ccc(Cl)cc1	19% (inactive)	–
O=C(c1cc(O)c(O)c([N+](=O)[O-])c1)c1ccccc1F	-15.9% (inactive)	–
C[C@@H]1C(=O)NC2=Nc3cccc(Cl)c3CN21	-20.5% (inactive)	–
